# From PMC4081100, “A DNA-binding-site landscape and regulatory network analysis for NAC transcription factors in Arabidopsis thaliana”
# What was measured:
# Assay in all cases: universal protein binding microarray (PBM); transcription factors of Arabidopsis thaliana; high values mean tight binding
# [1] = target: T1, GST-ANAC055(1-171) (Arabidopsis thaliana, UniProt Q9LDY8 1-171); conditions: protein: recombinant; tags: GST; chain copies: 2; dsDNA, one strand shown
# T1 sequence: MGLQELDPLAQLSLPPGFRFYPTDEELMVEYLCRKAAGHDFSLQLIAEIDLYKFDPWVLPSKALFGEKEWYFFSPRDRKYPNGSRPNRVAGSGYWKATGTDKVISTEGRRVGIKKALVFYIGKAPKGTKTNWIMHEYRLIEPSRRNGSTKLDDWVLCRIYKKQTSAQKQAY
# Method in brief: (§1)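 Binding is expressed as the normalised enrichment score (E-score). Proteins carrying a GST tag, whether NAC-domain, full-length or DNA-binding-domain forms, were induced in cells, and zinc acetate was added for zinc-finger proteins. After purification on glutathione–Sepharose 4B and quantification by A280 or anti-GST western blot, each was applied in duplicate at 200 to 500 nM final to custom all-10-mer Agilent 4 × 180K arrays made double-stranded by primer extension. Gapped and ungapped 8-mers were scored.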
# [2] = target: T2, GST-ATAF1 NAC domain (Arabidopsis thaliana, UniProt Q39013 7-158); conditions: protein: recombinant; tags: GST; chain copies: 2; dsDNA, one strand shown
# T2 sequence: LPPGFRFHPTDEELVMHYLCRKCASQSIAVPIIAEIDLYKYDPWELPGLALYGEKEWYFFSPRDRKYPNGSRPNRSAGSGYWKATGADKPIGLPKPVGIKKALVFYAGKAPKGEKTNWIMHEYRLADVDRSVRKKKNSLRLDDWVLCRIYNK
# Method in brief: as §1
# [3] = target: T3, GST-NAP(1-166) (Arabidopsis thaliana, UniProt O49255 1-166); conditions: protein: recombinant; tags: GST; chain copies: 2; dsDNA, one strand shown
# T3 sequence: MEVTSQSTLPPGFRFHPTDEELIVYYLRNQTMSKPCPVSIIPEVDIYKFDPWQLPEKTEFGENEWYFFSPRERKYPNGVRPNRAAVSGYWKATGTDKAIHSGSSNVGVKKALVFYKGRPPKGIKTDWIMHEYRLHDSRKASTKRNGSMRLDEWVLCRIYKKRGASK
# Method in brief: as §1
# [4] = target: GST-WRKY1(266-371) (Arabidopsis thaliana, UniProt Q9SI37 266-371); conditions: protein: recombinant; tags: GST; dsDNA, one strand shown
# Chain of GST-WRKY1(266-371) (Q9SI37 266-371): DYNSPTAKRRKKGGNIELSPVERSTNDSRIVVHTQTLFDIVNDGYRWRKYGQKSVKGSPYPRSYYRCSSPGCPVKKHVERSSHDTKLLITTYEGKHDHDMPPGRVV
# Method in brief: as §1
# [5] = target: T4, GST-ANAC019 NAC domain (Arabidopsis thaliana, UniProt Q9C932 14-162); conditions: protein: recombinant; tags: GST; chain copies: 2; dsDNA, one strand shown
# T4 sequence: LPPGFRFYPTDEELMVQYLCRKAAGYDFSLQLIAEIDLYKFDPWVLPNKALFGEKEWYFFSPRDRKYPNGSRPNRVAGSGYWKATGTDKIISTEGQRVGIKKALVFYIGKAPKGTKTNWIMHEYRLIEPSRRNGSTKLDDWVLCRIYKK
# Method in brief: as §1
# [6] = target: T5, GST-ANAC092(1-285) full length (Arabidopsis thaliana, UniProt Q9FKA0 1-285); conditions: protein: recombinant; tags: GST; chain copies: 2; dsDNA, one strand shown
# T5 sequence: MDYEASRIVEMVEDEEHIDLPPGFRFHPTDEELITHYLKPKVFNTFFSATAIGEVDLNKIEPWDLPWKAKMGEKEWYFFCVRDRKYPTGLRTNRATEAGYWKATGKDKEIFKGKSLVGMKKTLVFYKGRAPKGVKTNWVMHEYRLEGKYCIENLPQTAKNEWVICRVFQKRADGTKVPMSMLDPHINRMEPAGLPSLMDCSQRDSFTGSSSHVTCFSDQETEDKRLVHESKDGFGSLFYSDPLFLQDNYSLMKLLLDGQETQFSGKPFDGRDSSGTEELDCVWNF
# Method in brief: as §1
# [7] = target: T6, GST-NTL8 NAC domain (Arabidopsis thaliana, UniProt Q9XIN7 14-156); conditions: protein: recombinant; tags: GST; chain copies: 2; dsDNA, one strand shown
# T6 sequence: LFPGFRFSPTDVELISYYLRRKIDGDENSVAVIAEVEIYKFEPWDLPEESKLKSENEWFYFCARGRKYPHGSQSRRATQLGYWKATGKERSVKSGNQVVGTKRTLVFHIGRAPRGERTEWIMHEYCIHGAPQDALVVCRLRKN
# Method in brief: as §1
# [8] = target: GST-NTL6(1-168) (Arabidopsis thaliana, UniProt Q9SCK6 1-168); conditions: protein: recombinant; tags: GST; chain copies: 2; dsDNA, one strand shown
# Chain of GST-NTL6(1-168) (Q9SCK6 1-168): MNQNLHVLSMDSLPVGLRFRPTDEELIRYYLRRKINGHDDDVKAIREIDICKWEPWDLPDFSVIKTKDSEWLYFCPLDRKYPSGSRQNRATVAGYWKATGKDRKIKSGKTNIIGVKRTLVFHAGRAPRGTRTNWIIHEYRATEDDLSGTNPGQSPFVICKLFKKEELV
# Method in brief: as §1
# [9] = target: T7, GST-NST2(1-184) (Arabidopsis thaliana, UniProt Q9M274 1-184); conditions: protein: recombinant; tags: GST; chain copies: 2; dsDNA, one strand shown
# T7 sequence: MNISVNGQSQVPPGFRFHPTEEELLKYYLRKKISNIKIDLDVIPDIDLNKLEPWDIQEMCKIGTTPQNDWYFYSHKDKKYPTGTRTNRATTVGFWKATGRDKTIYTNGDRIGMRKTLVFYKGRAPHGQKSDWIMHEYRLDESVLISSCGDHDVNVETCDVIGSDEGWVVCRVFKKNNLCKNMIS
# Method in brief: as §1
sequence,measurement,setting,value
CTCGTCAA,binding signal,[1],0.0602 E-score
same,binding signal,[2],0.0515 E-score
same,binding signal,[3],0.0553 E-score
same,binding signal,[4],0.424 E-score
ATTTGACC,binding signal,[1],0.079 E-score
same,binding signal,[4],0.481 E-score
GTGTCAAC,binding signal,[5],0.0933 E-score
same,binding signal,[3],0.0561 E-score
same,binding signal,[4],0.404 E-score
CCGTCAAC,binding signal,[5],0.0816 E-score
same,binding signal,[4],0.451 E-score
GACTTGAC,binding signal,[1],0.11 E-score
same,binding signal,[2],0.199 E-score
same,binding signal,[6],0.0614 E-score
same,binding signal,[7],0.0707 E-score
same,binding signal,[4],0.458 E-score
AGTCAGAC,binding signal,[5],0.0719 E-score
same,binding signal,[4],0.442 E-score
CGAAGTCA,binding signal,[8],0.0962 E-score
same,binding signal,[7],0.132 E-score
same,binding signal,[4],0.42 E-score
CTGACCAC,binding signal,[5],0.0574 E-score
same,binding signal,[4],0.41 E-score
CCGTTGAC,binding signal,[5],0.157 E-score
same,binding signal,[6],0.0578 E-score
same,binding signal,[3],0.126 E-score
same,binding signal,[4],0.49 E-score
CGTTGACC,binding signal,[5],0.0797 E-score
same,binding signal,[3],0.0594 E-score
same,binding signal,[7],0.123 E-score
same,binding signal,[4],0.496 E-score
GTTGACGA,binding signal,[2],0.0784 E-score
same,binding signal,[4],0.453 E-score
GCGTTGAC,binding signal,[5],0.0691 E-score
same,binding signal,[3],0.116 E-score
same,binding signal,[4],0.488 E-score
GACCAAGA,binding signal,[5],0.0567 E-score
same,binding signal,[4],0.403 E-score
GAAGACCA,binding signal,[5],0.0558 E-score
same,binding signal,[4],0.442 E-score
GCTGACCA,binding signal,[5],0.0761 E-score
same,binding signal,[4],0.462 E-score
GCAGTCAA,binding signal,[2],0.0666 E-score
same,binding signal,[3],0.0815 E-score
same,binding signal,[7],0.0556 E-score
same,binding signal,[4],0.478 E-score
GATTTGAC,binding signal,[2],0.122 E-score
same,binding signal,[4],0.464 E-score
GTAGGTCA,binding signal,[5],0.129 E-score
same,binding signal,[7],0.0647 E-score
same,binding signal,[4],0.416 E-score
GAGTCAAC,binding signal,[5],0.14 E-score
same,binding signal,[4],0.487 E-score
CAGTTGAC,binding signal,[5],0.135 E-score
same,binding signal,[1],0.0582 E-score
same,binding signal,[2],0.112 E-score
same,binding signal,[3],0.0525 E-score
same,binding signal,[9],0.0574 E-score
same,binding signal,[4],0.477 E-score
AGGTCAAC,binding signal,[2],0.051 E-score
